Measured values published in PubChem BioAssay (NCATS).
Several values for one entry are separate records, joined by “and”; a condition that tells them apart may be missing. Equal values may be shown once. Records with an inconclusive call do not appear. Some structures have more than one record in an assay (separate samples or runs), and their calls can disagree. Activity calls are given as the source filed them. Calls come from the whole dose curve; as a rule, active = well fitted inhibition curve with a large enough effect; inconclusive = small, poorly fitted or top-dose-only effect; inactive = flat fitted curve, though single readings scatter.

What was measured:
CRL-7250 = normal cell line; experiment: Cytotoxic Profiling of Annotated Libraries Using Quantitative High-Throughput Screening (AID 1296008); settings: Five cell lines viability, CellTiter-Glo ATP luminescence, 48-72 h; max response: stronger effect = lower value
Outline: (§1)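 Cells exposed to compounds for 48 or 72 hr at 37 degrees Celsius. Viability read as ATP-coupled luminescence with CellTiter-Glo after 10 min at room temperature.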

HEK293 = experiment: as above; settings: Five cell lines viability, CellTiter-Glo ATP luminescence, 48-72 h; max response: stronger effect = lower value
Outline: as §1

HaCat [1] = experiment: as above; settings: Five cell lines viability, CellTiter-Glo ATP luminescence, 48-72 h; max response: stronger effect = lower value
Outline: as §1

KB-3-1 = experiment: as above; settings: Five cell lines viability, CellTiter-Glo ATP luminescence, 48-72 h; max response: stronger effect = lower value
Outline: as §1

NIH3T3 = experiment: as above; settings: Five cell lines viability, CellTiter-Glo ATP luminescence, 48-72 h; max response: stronger effect = lower value
Outline: as §1

MCC-13 = experiment: qHTS assay to identify novel small-molecules to repurpose for Merkel cell carcinoma treatment (AID 1296009); settings: MCC and control cell lines, CellTiter-Glo viability, 72 h; series mostly up to 46 µM
Outline: (§2)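 Cells were incubated with compound for 72 hr at 37 degree celsius before CellTiter-Glo addition. Luminescence was normalized with no-cell wells as full cytotoxicity and DMSO as baseline.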

MCC-26 = experiment: as above; settings: MCC and control cell lines, CellTiter-Glo viability, 72 h; series mostly up to 46 µM
Outline: as §2

HACAT [2] = experiment: as above; settings: MCC and control cell lines, CellTiter-Glo viability, 72 h; series mostly up to 44.8 µM
Outline: as §2

MKL-1 = experiment: as above; settings: MCC and control cell lines, CellTiter-Glo viability, 72 h; series mostly up to 46 µM
Outline: as §2

HEK293T = experiment: as above; settings: MCC and control cell lines, CellTiter-Glo viability, 72 h; at 44.8 µM (top of the series) unless noted
Outline: as §2
% is set by controls: 0 for no effect and ±100 for the full control effect; potency is the fitted concentration of half-maximal effect.
Note: nearly all actives have a fitted effect of over 60% in size.

COc1ccc(F)c(F)c1C(=O)c1cnc(NC2CCN(S(C)(=O)=O)CC2)nc1N
active: Potency (CRL-7250) 2.35 µM and 3.66 µM | Potency (HEK293) 1.05 µM | Potency (HaCat [1]) 10.5 µM and 5.17 µM | Potency (KB-3-1) 3.32 µM and 4.11 µM | Potency (NIH3T3) 2.09 µM and 3.26 µM

Nc1ncnc2c1c(-c1cnc3[nH]ccc3c1)nn2C1CCCC1
active: Potency (CRL-7250) 118 nM and 920 nM | Potency (HEK293) 1.48 µM and 2.59 µM | Potency (HaCat [1]) 2.64 µM and 1.84 µM | Potency (KB-3-1) 1.66 µM and 4.61 µM | Potency (NIH3T3) 83.3 nM and 517 nM | Potency (MCC-13) 4.18 µM | Potency (MCC-26) 10.5 µM

CC(=O)Nc1nc(C)c(-c2ccc(Cl)c(S(=O)(=O)NCCO)c2)s1
active: Potency (CRL-7250) 1.66 µM and 13 µM | Potency (HEK293) 4.18 µM and 11.6 µM | Potency (HaCat [1]) 6.51 µM | Potency (KB-3-1) 9.35 µM | Potency (NIH3T3) 3.32 µM and 2.59 µM

O=C(Nc1cc(C(F)(F)F)cc(C(F)(F)F)c1)c1cc(Cl)ccc1O
active: Potency (CRL-7250) 3.72 µM and 3.26 µM | Potency (HEK293) 590 nM and 1.16 µM | Potency (HaCat [1]) 2.64 µM and 2.91 µM | Potency (KB-3-1) 264 nM and 731 nM | Potency (NIH3T3) 3.32 µM and 5.8 µM

CC1(C)CC(=O)c2c(C(F)(F)F)nn(-c3ccc(C(N)=O)c(NC4CCC(OC(=O)CN)CC4)c3)c2C1 (stereo not given)
active: Potency (CRL-7250) 469 nM and 231 nM | Potency (HEK293) 118 nM and 58 nM | Potency (HaCat [1]) 2.35 µM and 517 nM | Potency (KB-3-1) 0.105 µM | Potency (NIH3T3) 418 nM and 366 nM

COc1cc(C(C)C)c2c(c1)S(=O)(=O)N(COc1cc(=O)n3cccc(OCCN4CCCCC4)c3n1)C2=O
inactive: max response (CRL-7250) -9.13% | max response (HEK293) -21.7% | outcome (HaCat [1]) | outcome (KB-3-1) | outcome (NIH3T3) | Potency (HACAT [2]) | Potency (MCC-13) | Potency (MCC-26) | Potency (MKL-1)

CN(C)Cc1c(C(=O)NCCOc2ccc(C(=O)NO)cc2)oc2ccccc12
active: Potency (CRL-7250) 4.69 µM and 4.61 µM | Potency (HEK293) 1.87 µM and 1.16 µM | Potency (HaCat [1]) 4.11 µM | Potency (KB-3-1) 1.48 µM and 1.3 µM | Potency (NIH3T3) 3.72 µM and 3.26 µM | Potency (MCC-13) 8.33 µM | Potency (MCC-26) 7.43 µM

O=C(NCCCNc1nc(Nc2cccc(NC(=O)N3CCCC3)c2)ncc1I)c1cccs1
active: Potency (CRL-7250) 5.9 µM | Potency (HEK293) 20.9 µM | Potency (HaCat [1]) 18.7 µM | Potency (KB-3-1) 13.2 µM | Potency (NIH3T3) 2.09 µM | Potency (MCC-13) 9.35 µM

c1ccc2c(CCNc3ccc(Nc4ccncc4)cc3)c[nH]c2c1
active: Potency (CRL-7250) 10.5 µM | Potency (HEK293) 1.05 µM and 2.31 µM | Potency (HaCat [1]) 11.8 µM | Potency (KB-3-1) 23.5 µM | Potency (NIH3T3) 16.6 µM and 11.6 µM | Potency (MCC-13) 20.9 µM | Potency (MKL-1) 9.35 µM
inactive: max response (HaCat [1]) 2.65%

Cc1ccc(C(N)=O)cc1Nc1nccc(-c2cn(C(C)C)c3cnccc23)n1
active: Potency (CRL-7250) 11.6 µM | Potency (HEK293) 6.51 µM | Potency (HaCat [1]) 23.5 µM | Potency (KB-3-1) 5.8 µM | Potency (NIH3T3) 10.5 µM

COc1cc2c(Oc3ccc(-c4cnc(Nc5ccc(F)cc5)n(C)c4=O)cc3F)ccnc2cc1OCCCN1CCOCC1
active: Potency (CRL-7250) 13.2 µM | Potency (HEK293) 4.69 µM | Potency (HaCat [1]) 23.5 µM | Potency (KB-3-1) 9.35 µM | Potency (NIH3T3) 526 nM and 5.8 µM

CC(C)(C)c1cc(C(C)(C)C)c(NC(=O)c2c[nH]c3ccccc3c2=O)cc1O
inactive: outcome (CRL-7250) | outcome (HEK293) | outcome (HaCat [1]) | max response (KB-3-1) -1.43% | outcome (NIH3T3) | Potency (HACAT [2]) | outcome (HEK293T) | Potency (MCC-13) | Potency (MCC-26) | Potency (MKL-1)

Cn1cc(-c2[nH]c3cc(NC(=O)[C@H](N)C4CCCCC4)cc4c3c2C=NNC4=O)cn1
inactive: max response (HaCat [1]) -8.38%
active: Potency (CRL-7250) 1.87 µM and 2.59 µM | Potency (HEK293) 3.32 µM and 5.8 µM | Potency (KB-3-1) 5.9 µM and 4.11 µM | Potency (NIH3T3) 14.8 µM

O=C(NCCS(=O)(=O)c1ccc(C(F)(F)F)cn1)c1ccc(Cl)cc1
inactive: max response (CRL-7250) 2.65% | max response (HEK293) -5.18% | outcome (HaCat [1]) | outcome (KB-3-1) | max response (NIH3T3) 1.91% | Potency (HACAT [2]) | Potency (MCC-13) | Potency (MCC-26) | Potency (MKL-1)

CN1CC[C@@H](c2c(O)cc(O)c3c(=O)cc(-c4ccccc4Cl)oc23)[C@@H](O)C1
active: Potency (CRL-7250) 0.166 µM | Potency (HEK293) 0.148 µM | Potency (HaCat [1]) 0.372 µM | Potency (KB-3-1) 0.235 µM | Potency (NIH3T3) 0.526 µM | Potency (MCC-13) 0.59 µM

CCOC(=O)C1=C(C)NC2=C(C(=O)CC(C)(C)C2)C1c1ccc(-c2ccccc2)cc1 (stereo not given)
active: Potency (CRL-7250) 26.4 µM and 10.3 µM | Potency (HEK293) 16.6 µM and 2.91 µM | Potency (HaCat [1]) 7.31 µM | Potency (NIH3T3) 20.9 µM and 5.8 µM
inactive: outcome (KB-3-1) | Potency (MCC-13)

COc1ccc(C=Cc2cc(OC)c(OC)c(OC)c2)cc1O
active: Potency (KB-3-1) 0.001 µM
inactive: max response (CRL-7250) -82.4% | max response (HEK293) -79.1% | max response (HaCat [1]) -0.114% | max response (NIH3T3) -49.1% | Potency (MCC-13) | Potency (MCC-26)

CCn1nnc2c(N3CCOCC3)nc(-c3ccc(NC(=O)Nc4ccc(C(=O)N5CCN(C)CC5)cc4)cc3)nc21
inactive: Potency (MCC-13)
active: Potency (CRL-7250) 0.0651 µM | Potency (HEK293) 0.206 µM | Potency (HaCat [1]) 662 nM and 1.16 µM | Potency (KB-3-1) 11.8 nM and 146 nM | Potency (NIH3T3) 0.517 µM

CC(=O)SC[C@@H](C)C(=O)N1CCC[C@H]1C(=O)N[C@@H](Cc1ccccc1)C(=O)O
inactive: max response (CRL-7250) 1.31% | outcome (HEK293) | max response (HaCat [1]) 1.63% | max response (KB-3-1) 2.35% | max response (NIH3T3) 0.0761% | outcome (HEK293T) | Potency (MCC-13) | Potency (MCC-26) | Potency (MKL-1)

CC(C)(C)c1cnc(CSc2cnc(NC(=O)C3CCNCC3)s2)o1
active: Potency (CRL-7250) 0.132 µM | Potency (HEK293) 0.418 µM | Potency (HaCat [1]) 1.32 µM | Potency (KB-3-1) 0.332 µM | Potency (NIH3T3) 3.32 µM

O=C(C=Cc1c(C(=O)O)[nH]c2cc(Cl)cc(Cl)c12)Nc1ccccc1
inactive: outcome (CRL-7250) | outcome (HEK293) | max response (HaCat [1]) -0.315% | max response (KB-3-1) 3.7% | max response (NIH3T3) 1.73% | outcome (HEK293T) | Potency (MCC-13) | Potency (MCC-26) | Potency (MKL-1)

Cn1cc(-c2ccncc2)c(-c2ccc(OCc3ccc4ccccc4n3)cc2)n1
active: Potency (CRL-7250) 2.64 µM | Potency (HEK293) 3.72 µM and 20.6 µM
inactive: max response (HaCat [1]) -14.9% | outcome (HaCat [1]) | max response (NIH3T3) -27.9% and -28% | Potency (HACAT [2]) | Potency (MCC-13) | Potency (MCC-26)

CC(C)(C)c1cc(NC(=O)Nc2ccc(-c3cn4c(n3)sc3cc(OCCN5CCOCC5)ccc34)cc2)no1
active: Potency (HEK293) 1.18 µM and 5.8 µM
inactive: max response (CRL-7250) -10.2% and -19.2% | outcome (HaCat [1]) | max response (KB-3-1) 4.76% and -14.7% | max response (NIH3T3) -25.4% | outcome (NIH3T3) | Potency (HACAT [2]) | Potency (MCC-13) | Potency (MKL-1)

O=C(c1ccc(Nc2nccc(-c3cc4ccccc4s3)n2)cc1)N1CCC(N2CCCC2)CC1
active: Potency (CRL-7250) 14.8 µM | Potency (HEK293) 5.26 µM | Potency (HaCat [1]) 23.5 µM | Potency (KB-3-1) 9.35 µM | Potency (NIH3T3) 26.4 µM and 23.1 µM

OCCCNc1cc(-c2ccnc(Nc3cccc(Cl)c3)n2)ccn1
active: Potency (CRL-7250) 46.9 nM and 146 nM | Potency (HEK293) 209 nM and 231 nM | Potency (HaCat [1]) 105 nM and 820 nM | Potency (KB-3-1) 118 nM and 206 nM | Potency (NIH3T3) 166 nM and 580 nM

CCn1cc(-c2ccnc3[nH]c(-c4cccc(CN(C)C)c4)cc23)c(-c2ccc(NC(=O)N(C)C)cc2)n1
active: Potency (CRL-7250) 14.8 µM | Potency (HEK293) 11.8 µM | Potency (HaCat [1]) 0.0893 µM | Potency (KB-3-1) 1.87 µM and 63.2 nM | Potency (NIH3T3) 3.72 µM and 632 nM | Potency (MKL-1) 0.0372 µM

CC(NCc1ccc2c(c1)nc(NC(=O)c1ccc(-c3cn[nH]c3)s1)n2CC(C)(C)O)C(C)(C)C (stereo not given)
active: Potency (CRL-7250) 0.296 µM | Potency (HEK293) 0.132 µM | Potency (HaCat [1]) 0.743 µM | Potency (KB-3-1) 0.209 µM | Potency (NIH3T3) 0.59 µM | Potency (MCC-13) 2.35 µM | Potency (MCC-26) 1.48 µM | Potency (MKL-1) 0.332 µM

C=CC(=O)Nc1cccc(Oc2nc(Nc3ccc(N4CCN(C)CC4)cc3)ncc2Cl)c1
active: Potency (CRL-7250) 4.18 µM and 920 nM | Potency (HEK293) 5.26 µM and 9.2 µM | Potency (HaCat [1]) 1.18 µM and 2.31 µM | Potency (KB-3-1) 2.96 µM and 5.8 µM | Potency (NIH3T3) 3.72 µM and 6.51 µM | Potency (MCC-13) 7.43 µM | Potency (MKL-1) 3.32 µM

C#Cc1cccc(Nc2ncnc3cc(OC)c(OCCCCCCC(=O)NO)cc23)c1
active: Potency (CRL-7250) 4.69 µM | Potency (HEK293) 1.05 µM and 4.61 µM | Potency (HaCat [1]) 2.64 µM and 6.51 µM | Potency (KB-3-1) 1.48 µM and 4.11 µM | Potency (NIH3T3) 13.2 µM | Potency (MCC-13) 16.6 µM | Potency (MCC-26) 10.5 µM | Potency (MKL-1) 0.935 µM
